According to PubChem BioAssay AID624330 (Southern Research Specialized Biocontainment Screening …, 2012):
The campaign covered roughly 340,000 compounds. About 2,100 (0.62%) were called active.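 Rule for the calls: active = first-screen hits whose inhibition reached a set limit at any dose in the follow-up dose series; inconclusive = inhibition above the set first-screen limit but never retested; inactive = the rest.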 These entries were drawn from the full list. Measured potencies and affinities stand elsewhere.

target: Rac GTPase-activating protein 1 (Homo sapiens) (UniProt Q9H0H5); assay: blockers of MgcRacGAP-driven Rac1 GTP hydrolysis – biochemical, ADP Hunter fluorescence, primary and confirmatory, confirmation (AID 624330); details: MgcRacGAP-stimulated Rac1 GTP hydrolysis, at 30 µM, hits give high values, GST-tagged Rac1 F28L mutant substrate;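 note: fluorescence reports GDP produced by GAP-driven GTP hydrolysis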
Sequence (Q9H0H5 whole entry, looked up): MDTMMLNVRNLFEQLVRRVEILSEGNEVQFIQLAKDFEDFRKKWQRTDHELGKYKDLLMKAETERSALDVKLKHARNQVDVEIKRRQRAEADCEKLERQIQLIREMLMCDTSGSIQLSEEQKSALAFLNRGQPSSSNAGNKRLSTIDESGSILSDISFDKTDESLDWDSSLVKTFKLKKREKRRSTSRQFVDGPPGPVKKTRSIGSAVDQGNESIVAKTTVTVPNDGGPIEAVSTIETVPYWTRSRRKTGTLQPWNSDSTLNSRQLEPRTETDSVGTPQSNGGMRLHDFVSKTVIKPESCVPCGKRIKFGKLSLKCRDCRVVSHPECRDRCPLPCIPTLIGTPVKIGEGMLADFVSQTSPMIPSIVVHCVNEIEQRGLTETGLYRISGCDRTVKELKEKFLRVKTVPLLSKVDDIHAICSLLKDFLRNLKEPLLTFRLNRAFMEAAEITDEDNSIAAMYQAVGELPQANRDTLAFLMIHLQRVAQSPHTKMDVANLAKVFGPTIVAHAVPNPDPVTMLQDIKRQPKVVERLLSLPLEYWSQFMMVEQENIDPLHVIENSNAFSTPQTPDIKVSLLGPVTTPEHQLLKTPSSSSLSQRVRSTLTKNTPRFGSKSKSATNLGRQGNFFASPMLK

inhibition, inactive:
COc1ccccc1CNC(=O)CCNS(=O)(=O)/C=C/c1ccc(C)cc1 -0.75%, COc1cc(N)c2ncccc2c1Cl 7.55%, Nc1ccc(Br)c2cccnc12 9.68%, COc1cc(NC(C)CCCN)c2ncccc2c1Oc1ccccc1 (centres undefined) 1.99%, COc1cc(N)c2ncccc2c1Br 20%, COc1cc(NC(=O)c2cccnc2SC)cc(OC)c1OC 9.4%, COc1cc(NC(C)CCCN)c2ncccc2c1 (centres undefined) -2.49%, CCOC(=O)N1CCN(c2ccc(N3C(=O)CCCC3=O)cc2[N+](=O)[O-])CC1 4.36%, O=C(CCNS(=O)(=O)c1ccc2[nH]c(=O)oc2c1)Nc1ccccc1 -24.4%, COc1ccc(OC)c(C(C[N+](=O)[O-])c2c(C)cc3ccccn23)c1 (centres undefined) 5.52%, Cc1c(N2CCCCC2)[nH]c2ccccc12 8.41%, Cc1cccc(OCC(=O)Nc2ccc(N3CCN(C(=O)c4ccco4)CC3)cc2)c1C 8.56%, Cn1c(-c2cccc(Br)c2)cnc1NCc1cccnc1 29.7%, Cn1c(-c2ccc(F)cc2)cnc1NCc1cccc(F)c1 9.97%, COc1cc(CNc2ncc(-c3ccc(Br)cc3)n2C)cc(OC)c1OC 29.8%, Cn1c(-c2ccc(Br)cc2)cnc1NCc1cccnc1 18.7%, Cn1c(-c2ccc(F)cc2)cnc1NCc1ccc(F)cc1 16.6%, Cn1c(-c2ccc(Br)cc2)cnc1NCc1ccc(C#N)cc1 21.2%, C[C@H](CO)N1C[C@H](C)[C@@H](CN(C)S(=O)(=O)c2ccc(F)cc2)Oc2c(NC(=O)Cc3ccccc3)cccc2C1=O 9.78%, CCCc1nc2ccccc2c(=O)n1NC(=O)c1c(O)c2ccccc2n(C)c1=O -1.3%, Cc1ccc(N=C2C(=O)Nc3ccccc32)cc1C 1.21%, O=C1Nc2ccccc2C1=Nc1ccc(F)cc1 6.47%, COc1cccc(NC(=O)C(c2ccccc2)N2CCNC(=O)C2)c1 (centres undefined) -3.03%, CN(CC(=O)Nc1c(Cl)cccc1Cl)C(=O)Cc1ccc2c(c1)CCC2 4.3%, CC[n+]1c(/C=C/c2ccc(OC(C)=O)c(OC)c2)ccc2ccccc21 27%, COc1ccc(/C=C/c2ccc3ccccc3[n+]2C)cc1OC -0.83%, O=C(/C=C/Nc1ccc(F)cc1)c1cccs1 8.26%, Cc1ccc(N/C=C/C(=O)c2cccs2)cc1 1.9%, COc1ccc(C)cc1N(CC(=O)Nc1cccnc1)S(=O)(=O)c1ccc(C)cc1 3.72%, O=C(CCSc1nnc(-c2ccco2)o1)Nc1ccc(Cl)cc1 5.12%, Cc1ccc(S(=O)(=O)N2CCOCC2)cc1C(=O)NC1CCCC1 6.35%, COC(=O)c1cccc(/C=N/NC(N)=S)c1O 14.2%, NC(=S)N/N=C/c1ccccc1O 10.3%, COc1ccc(N(C(C)=O)S(=O)(=O)c2cc(OC)ccc2OC)cc1 12.7%, COc1ccnc(N2CCN(c3ccccc3)CC2)c1C#N 8.98%, COc1ccc(C(=O)N2CCN(c3ncccn3)CC2)cc1 0.88%, COc1ccc(N2CCN(c3ccc(N)cc3C#N)CC2)cc1 27.6%, COc1cccc(N2CCN(c3ncccn3)CC2)c1 5.71%, COc1ccc(C(=O)NCC(=O)OCc2ccc(Br)cc2)cc1 11.1%, CC(c1nccs1)N(C)C(=O)CCc1nnc(Cc2c[nH]c3ccccc23)o1 (centres undefined) 11.5%, O=C1/C(=C/c2ccc(O)cc2)SC(=S)N1CC1CCCO1 (centres undefined) 31.1%, COC(=O)C1=C(C)N(CC2CCCO2)C(=O)C1 (centres undefined) 4.38%, O=C(N/N=C/c1ccc(-c2ccccc2C(=O)O)o1)c1cccs1 11.8%, COc1ccc(-c2noc(-c3ccccc3C(=O)NCc3ccco3)n2)cc1 8.25%, CCCNC(=O)CN1CCN(c2cc3ccccc3c(Cl)n2)CC1 4.31%, CC(=O)Nc1ccc(Oc2nc(C(F)(F)F)nc3ccccc23)cc1 11.9%, Cc1cccc(Oc2nc(-c3ccccn3)nc3ccccc23)c1 11.2%, CC(C)(C)S(=O)(=O)N1C[C@@H]2CC/C=C\C/C(c3ccccc3)=C\2[C@H]1CCO 6.06%, C=C1CCN([C@@H](CC(C)C)C(=O)NCc2ccc(OC)cc2)S(=O)(=O)c2ccccc21 13.2%, COc1ccc2ccccc2c1C1NC(=O)NC(C)=C1[N+](=O)[O-] (centres undefined) 1.63%, CC[n+]1c(/C=C/c2ccc(OC)c(OC)c2)ccc2ccccc21 11.3%, CN(CCCS(=O)(=O)[O-])c1ccc(/C=C/c2ccc3ccccc3[n+]2C)cc1 9.16%, CN(C)c1ccc(/C=C/c2nc3ccccc3s2)cc1 13.3%, C[n+]1c(/C=C/c2ccc3c(c2)OCO3)ccc2ccccc21 -4.73%, CC[n+]1c(/C=C/C=C/N(C(C)=O)c2ccccc2)sc2ccccc21 23.1%, CCN(CC)c1ccc(/C=C/c2ccc3ccc(OC)cc3[n+]2CC)cc1 12.8%, COc1ccccc1N1CCN(C(=O)C(=O)c2cn(CC(=O)N3CCCCCC3)c3ccccc23)CC1 4.2%, Cc1ccc2oc(=O)c3cnn(CC(=O)N(CCCN4CCOCC4)Cc4ccco4)c3c2c1 5.12%, CCCCNC(=O)CCC(=O)Nc1ccc2nc(N3CCN(C)CC3)cc(C)c2c1 11.9%, CCCN(CCC)CCNC(=O)CCC(=O)Nc1ccc2nc(N3CCN(C)CC3)cc(C)c2c1 26.7%, CCN(C(=O)CN1C(=O)c2ccc([N+](=O)[O-])cc2C1=O)C1CCCCC1 -1.26%, COc1cccc(OCC(O)CNC2CCCC2)c1 (centres undefined) -1.44%, CCC(CC)CN1C(Nc2ccccc2)=NC[C@@H]1C 1.3%, C=CCc1cc(/C=C2/NC(=O)N(CC(=O)OC)C2=O)cc(OC)c1O 10.1%, NC(=O)NC(=O)CSc1nc(C2CCCCC2)n(-c2ccccc2)n1 3.47%, O=C(CSc1nc(C2CCCCC2)n(-c2ccccc2)n1)NCC(F)(F)F 8.72%, O=C(Nc1nccs1)C1CC(=O)N(CCc2ccc(F)cc2)C1 (centres undefined) 6.31%, Nc1nonc1-n1nnc(C(=O)N/N=C/c2cccc(Cl)c2)c1CN1CCCCCC1 3.77%, C=CCOC1COC2C(OCC=C)COC12 (centres undefined) 3.53%, c1ccc(CCNCCOc2ccccc2)cc1 17.6%, COc1ccc(OCCCNCCc2ccccc2)cc1 4.94%, CC(=O)NCCOc1cccc2ccccc12 -4.94%, Cc1ccc(OCCCCNC(C)c2ccccc2)c(C)c1 (centres undefined) 28.7%, Cc1ccc(S(=O)(=O)N2CC=C(C(=O)NCc3ccccc3)CC2)cc1 6.07%, CC(=O)c1ccc(NC(=O)C[n+]2ccccc2)cc1 10.2%, CCOc1ccc(CCNC(=O)COC(=O)c2cc(OC)c(OC)cc2[N+](=O)[O-])cc1OCC -1.41%, Cc1ccc(NC(=O)CN(C)Cc2nc3ccccc3c(=O)[nH]2)c(Br)c1 4.68%, CCOCCCNCc1ccc(OC)c(OC)c1 13.9%, COCCCNc1nc2cc(OC)c(OC)cc2c2nc(-c3ccccc3)nn12 2.71%, COCCNc1nc(=S)[nH]c2cc(OC)c(OC)cc12 15.3%, CCOc1cc2nc(-c3ccc(OC)c(OC)c3)nc(NCCCN3CCOCC3)c2cc1OC 18.4%, CCCCn1c(N)c(N(CC(C)C)C(=O)CCNC(=O)c2ccccc2Cl)c(=O)[nH]c1=O 6.4%, CCOc1cc(C(=S)N2CCOCC2)ccc1OS(=O)(=O)c1ccc(OC)cc1 3.51%, C[C@@H]1CN([C@H](C)CO)C(=O)CCCn2nncc2CO[C@H]1CN(C)S(=O)(=O)c1ccc2ccccc2c1 12.9%, CCCCNC(=O)Cn1cnc2c(cnn2-c2ccc(C)cc2)c1=O 6.17%, Clc1ccc(N=c2ssnc2Cl)cc1 14.7%, Clc1nssc1=Nc1ccccc1 13.8%, O=C(N/N=C/c1ccc([N+](=O)[O-])o1)c1cc(-c2cccc(Br)c2)nc2ccccc12 -2.15%, C/C(=N\N=c1/sc2ccccc2n1C)c1ccc(N2CCOCC2)cc1 6.81%, Cn1c(=Nc2ccc(N3CCOCC3)cc2)ccc2ccccc21 16.1%, O=[N+]([O-])c1cccc(-c2ccc(C(=S)N3CCN(c4ccc(F)cc4)CC3)o2)c1 5.79%, CN(C)c1ccc2nsnc2c1[N+](=O)[O-] 7.42%, Cc1ccc2nsnc2c1NC(=O)c1ccc([N+](=O)[O-])cc1 14.4%, Brc1ccc(-c2cn3c(n2)SCC3)cc1 15.1%, Cc1ccc(-c2cn3c(n2)SCC3)cc1 14.4%, CCCCNc1c(-c2ccc(SC3CCCCC3)c(OC)c2)nc2ccc(C)cn12 2.06%, O=C(Nc1ncccn1)C1c2ccccc2Oc2ccccc21 2.37%, COc1ccc2nnc(-c3ccccc3)n2n1 10.9%, COC(=O)c1ccc(Oc2ccc3nnc(C)n3n2)cc1 -0.14%
